# Tests used:
# Test in all cases: DAPPL (digital affinity profiling via proximity ligation, sequencing); 10 mM Tris-HCl pH 7.5, 50 mM NaCl, 1 mM DTT, 4% glycerol, room temperature, 30 min; GST-TFs on glutathione beads, 16-mer random dsDNA library, 0.1% formaldehyde crosslink after washing; high values mean tight binding
# FLI1 = target: T1, FLI1 (Homo sapiens, UniProt Q01543 1-452); conditions: protein: recombinant; tags: N-terminal GST; dsDNA, one strand shown
# T1 sequence: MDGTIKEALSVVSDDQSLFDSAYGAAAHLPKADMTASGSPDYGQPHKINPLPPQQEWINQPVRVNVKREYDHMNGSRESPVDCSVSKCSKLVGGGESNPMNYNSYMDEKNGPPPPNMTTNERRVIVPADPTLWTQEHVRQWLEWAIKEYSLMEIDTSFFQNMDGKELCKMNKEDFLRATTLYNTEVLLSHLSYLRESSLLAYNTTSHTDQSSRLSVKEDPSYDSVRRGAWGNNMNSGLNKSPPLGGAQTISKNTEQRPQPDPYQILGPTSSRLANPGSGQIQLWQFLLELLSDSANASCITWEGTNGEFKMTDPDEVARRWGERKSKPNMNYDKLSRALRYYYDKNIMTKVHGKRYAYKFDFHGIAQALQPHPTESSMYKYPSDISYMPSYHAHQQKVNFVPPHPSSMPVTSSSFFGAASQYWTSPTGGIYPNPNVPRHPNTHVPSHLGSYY
# Summary of the method: (§1)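 Human transcription factors were made in yeast as GST fusions, captured on glutathione beads and barcoded with DNA. With a tag-only sample included, the pool was incubated with 200 nmole of a random double-stranded 16-mer DNA library in Tris/NaCl/DTT/glycerol buffer at room temperature for 30 min, then crosslinked with 0.1% formaldehyde after washing, ligated by proximity, amplified and sequenced. For binding signal, each hexamer's read frequency for a factor is divided by its frequency for the tag-only sample.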
# ELK1 = target: T2, ELK1 (Homo sapiens, UniProt P19419 1-428); conditions: protein: recombinant; tags: N-terminal GST; dsDNA, one strand shown
# T2 sequence: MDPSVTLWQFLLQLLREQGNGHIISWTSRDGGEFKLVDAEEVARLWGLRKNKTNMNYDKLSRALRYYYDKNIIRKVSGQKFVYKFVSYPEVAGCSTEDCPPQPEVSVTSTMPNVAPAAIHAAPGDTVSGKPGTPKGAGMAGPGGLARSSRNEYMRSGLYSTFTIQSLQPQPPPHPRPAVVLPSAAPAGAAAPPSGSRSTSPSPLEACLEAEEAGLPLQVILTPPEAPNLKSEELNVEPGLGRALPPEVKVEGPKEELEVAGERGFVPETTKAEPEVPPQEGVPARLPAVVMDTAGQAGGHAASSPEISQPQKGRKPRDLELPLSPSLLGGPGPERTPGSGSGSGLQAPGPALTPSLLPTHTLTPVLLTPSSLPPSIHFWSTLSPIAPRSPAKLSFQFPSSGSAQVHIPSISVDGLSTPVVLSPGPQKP
# Summary of the method: as §1
# GABPA = target: T3, GABPA (Homo sapiens, UniProt Q06546 1-454); conditions: protein: recombinant; tags: N-terminal GST; dsDNA, one strand shown
# T3 sequence: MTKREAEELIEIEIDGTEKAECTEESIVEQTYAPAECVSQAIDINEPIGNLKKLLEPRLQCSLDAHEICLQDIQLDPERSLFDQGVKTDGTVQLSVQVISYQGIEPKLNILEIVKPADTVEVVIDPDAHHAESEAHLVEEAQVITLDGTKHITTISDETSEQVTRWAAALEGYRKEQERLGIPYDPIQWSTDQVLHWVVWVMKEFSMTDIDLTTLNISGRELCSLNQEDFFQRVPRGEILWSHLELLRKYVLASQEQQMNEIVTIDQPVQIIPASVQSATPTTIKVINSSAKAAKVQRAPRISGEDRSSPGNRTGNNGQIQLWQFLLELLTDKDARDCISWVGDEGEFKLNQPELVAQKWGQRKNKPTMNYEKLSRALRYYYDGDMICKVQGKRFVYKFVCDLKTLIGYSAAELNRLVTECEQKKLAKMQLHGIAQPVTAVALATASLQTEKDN
# Summary of the method: as §1
# ERG = target: T4, ERG (Homo sapiens, UniProt P11308 1-479); conditions: protein: recombinant; tags: N-terminal GST; dsDNA, one strand shown
# T4 sequence: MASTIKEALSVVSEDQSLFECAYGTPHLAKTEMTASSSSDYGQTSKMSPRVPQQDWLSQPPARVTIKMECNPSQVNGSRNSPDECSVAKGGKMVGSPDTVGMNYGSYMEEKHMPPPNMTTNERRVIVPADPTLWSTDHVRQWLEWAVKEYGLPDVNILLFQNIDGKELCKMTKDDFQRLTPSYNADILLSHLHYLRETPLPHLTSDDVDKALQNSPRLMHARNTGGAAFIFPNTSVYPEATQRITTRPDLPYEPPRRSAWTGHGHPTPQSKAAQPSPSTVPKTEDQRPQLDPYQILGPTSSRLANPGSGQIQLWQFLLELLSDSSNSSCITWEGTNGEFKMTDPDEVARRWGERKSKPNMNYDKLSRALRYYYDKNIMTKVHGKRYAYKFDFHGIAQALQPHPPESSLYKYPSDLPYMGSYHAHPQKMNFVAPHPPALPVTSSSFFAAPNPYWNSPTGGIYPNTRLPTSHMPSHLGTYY
# Summary of the method: as §1
# ELF1 = ELF1 (Homo sapiens, UniProt P32519 1-619); conditions: protein: recombinant; tags: N-terminal GST; dsDNA, one strand shown
# ELF1, sequence (P32519 whole entry): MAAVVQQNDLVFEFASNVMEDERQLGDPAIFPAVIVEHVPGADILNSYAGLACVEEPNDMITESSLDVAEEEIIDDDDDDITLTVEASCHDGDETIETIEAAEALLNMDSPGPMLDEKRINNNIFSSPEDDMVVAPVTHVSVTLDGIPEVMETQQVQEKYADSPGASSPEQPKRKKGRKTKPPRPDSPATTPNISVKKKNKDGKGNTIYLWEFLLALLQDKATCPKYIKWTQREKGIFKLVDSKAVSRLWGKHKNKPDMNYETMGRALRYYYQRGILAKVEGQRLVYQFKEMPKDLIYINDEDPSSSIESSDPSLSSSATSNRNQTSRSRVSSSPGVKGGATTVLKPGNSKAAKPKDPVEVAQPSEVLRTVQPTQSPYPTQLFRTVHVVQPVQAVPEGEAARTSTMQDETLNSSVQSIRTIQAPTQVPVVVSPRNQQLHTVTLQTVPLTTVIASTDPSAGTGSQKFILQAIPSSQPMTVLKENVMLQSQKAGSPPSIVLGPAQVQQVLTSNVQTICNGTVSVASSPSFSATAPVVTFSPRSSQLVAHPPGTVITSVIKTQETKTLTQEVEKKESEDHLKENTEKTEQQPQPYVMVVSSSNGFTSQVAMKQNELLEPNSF
# Summary of the method: as §1
# EHF = target: T5, EHF (Homo sapiens, UniProt Q9NZC4 1-300); conditions: protein: recombinant; tags: N-terminal GST; dsDNA, one strand shown
# T5 sequence: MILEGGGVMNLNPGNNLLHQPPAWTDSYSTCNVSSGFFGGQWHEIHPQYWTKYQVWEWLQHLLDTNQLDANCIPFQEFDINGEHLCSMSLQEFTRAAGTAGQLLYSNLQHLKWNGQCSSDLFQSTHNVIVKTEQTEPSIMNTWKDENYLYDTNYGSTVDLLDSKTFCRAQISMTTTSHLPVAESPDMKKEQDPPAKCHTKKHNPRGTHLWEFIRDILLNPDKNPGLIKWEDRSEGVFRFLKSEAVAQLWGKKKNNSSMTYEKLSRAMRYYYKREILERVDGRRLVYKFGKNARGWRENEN
# Summary of the method: as §1
# SPI1 = SPI1 (Homo sapiens, UniProt P17947 1-270); conditions: protein: recombinant; tags: N-terminal GST; dsDNA, one strand shown
# Summary of the method: as §1
# SPIB = SPIB (Homo sapiens, UniProt Q01892 1-262); conditions: protein: recombinant; tags: N-terminal GST; dsDNA, one strand shown
# SPIB, sequence (Q01892 whole entry): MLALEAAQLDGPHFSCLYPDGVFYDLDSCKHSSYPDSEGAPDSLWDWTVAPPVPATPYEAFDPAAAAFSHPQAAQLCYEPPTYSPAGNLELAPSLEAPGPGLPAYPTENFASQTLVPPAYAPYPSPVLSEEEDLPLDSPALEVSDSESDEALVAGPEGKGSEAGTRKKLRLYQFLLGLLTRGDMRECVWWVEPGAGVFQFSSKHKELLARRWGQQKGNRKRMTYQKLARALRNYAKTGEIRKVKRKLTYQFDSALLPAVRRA
# Summary of the method: as §1
# ELK3 = target: T6, ELK3 (Homo sapiens, UniProt P41970 1-407); conditions: protein: recombinant; tags: N-terminal GST; dsDNA, one strand shown
# T6 sequence: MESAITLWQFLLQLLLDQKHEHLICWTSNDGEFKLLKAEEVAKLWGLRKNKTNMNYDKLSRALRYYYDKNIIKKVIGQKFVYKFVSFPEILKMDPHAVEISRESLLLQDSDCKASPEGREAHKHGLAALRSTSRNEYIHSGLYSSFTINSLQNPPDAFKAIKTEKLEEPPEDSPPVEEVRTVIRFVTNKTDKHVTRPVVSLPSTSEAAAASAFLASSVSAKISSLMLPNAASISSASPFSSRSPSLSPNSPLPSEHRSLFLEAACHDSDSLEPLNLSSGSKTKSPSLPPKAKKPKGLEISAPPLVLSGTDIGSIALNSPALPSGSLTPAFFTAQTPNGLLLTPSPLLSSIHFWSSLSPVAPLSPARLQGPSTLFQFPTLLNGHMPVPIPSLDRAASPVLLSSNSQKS
# Summary of the method: as §1
# FEV = target: T7, FEV (Homo sapiens, UniProt Q99581 1-238); conditions: protein: recombinant; tags: N-terminal GST; dsDNA, one strand shown
# T7 sequence: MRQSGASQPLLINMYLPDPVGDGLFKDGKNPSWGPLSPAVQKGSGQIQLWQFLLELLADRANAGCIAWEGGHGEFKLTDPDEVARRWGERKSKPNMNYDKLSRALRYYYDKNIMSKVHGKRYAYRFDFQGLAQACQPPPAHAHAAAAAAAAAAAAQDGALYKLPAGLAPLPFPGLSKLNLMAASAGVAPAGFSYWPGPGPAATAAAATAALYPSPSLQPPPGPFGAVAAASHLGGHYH
# Summary of the method: as §1
# ETV5 = ETV5 (Homo sapiens, UniProt P41161 1-510); conditions: protein: recombinant; tags: N-terminal GST; dsDNA, one strand shown
# ETV5, sequence (P41161 whole entry): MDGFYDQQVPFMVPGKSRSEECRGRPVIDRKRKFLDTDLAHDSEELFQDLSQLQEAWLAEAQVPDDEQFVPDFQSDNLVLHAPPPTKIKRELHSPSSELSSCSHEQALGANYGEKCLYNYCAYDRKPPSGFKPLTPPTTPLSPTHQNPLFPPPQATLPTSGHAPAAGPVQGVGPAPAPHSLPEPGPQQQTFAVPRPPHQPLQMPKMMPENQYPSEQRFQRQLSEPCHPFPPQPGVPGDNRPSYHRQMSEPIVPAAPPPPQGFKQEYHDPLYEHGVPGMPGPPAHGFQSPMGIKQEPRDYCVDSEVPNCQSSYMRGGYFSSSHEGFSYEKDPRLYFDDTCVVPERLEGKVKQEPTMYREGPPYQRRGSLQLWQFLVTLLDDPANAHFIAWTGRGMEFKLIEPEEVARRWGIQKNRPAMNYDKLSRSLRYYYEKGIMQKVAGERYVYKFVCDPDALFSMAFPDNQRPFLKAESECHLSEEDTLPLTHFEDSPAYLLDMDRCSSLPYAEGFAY
# Summary of the method: as §1
# HSF1 = HSF1 (Homo sapiens, UniProt Q00613 1-529); conditions: protein: recombinant; tags: N-terminal GST; chain copies: 3; dsDNA, one strand shown
# HSF1, sequence (Q00613 whole entry): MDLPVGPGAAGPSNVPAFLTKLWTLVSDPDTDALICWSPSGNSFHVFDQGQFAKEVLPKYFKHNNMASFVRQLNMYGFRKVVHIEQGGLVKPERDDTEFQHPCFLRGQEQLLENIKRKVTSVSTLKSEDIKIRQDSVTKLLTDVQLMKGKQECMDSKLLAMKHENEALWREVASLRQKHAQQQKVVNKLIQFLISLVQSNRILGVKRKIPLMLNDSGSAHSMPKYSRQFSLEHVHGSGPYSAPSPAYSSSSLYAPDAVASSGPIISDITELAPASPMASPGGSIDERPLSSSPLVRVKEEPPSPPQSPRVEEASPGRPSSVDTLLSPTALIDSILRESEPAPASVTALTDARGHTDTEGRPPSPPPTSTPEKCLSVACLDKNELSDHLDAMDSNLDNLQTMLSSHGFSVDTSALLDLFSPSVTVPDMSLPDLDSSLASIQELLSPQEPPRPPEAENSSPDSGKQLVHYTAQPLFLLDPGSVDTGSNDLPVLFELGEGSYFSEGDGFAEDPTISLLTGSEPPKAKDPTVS
# Summary of the method: as §1
# SPIC = target: T8, SPIC (Homo sapiens, UniProt Q8N5J4 1-248); conditions: protein: recombinant; tags: N-terminal GST; dsDNA, one strand shown
# T8 sequence: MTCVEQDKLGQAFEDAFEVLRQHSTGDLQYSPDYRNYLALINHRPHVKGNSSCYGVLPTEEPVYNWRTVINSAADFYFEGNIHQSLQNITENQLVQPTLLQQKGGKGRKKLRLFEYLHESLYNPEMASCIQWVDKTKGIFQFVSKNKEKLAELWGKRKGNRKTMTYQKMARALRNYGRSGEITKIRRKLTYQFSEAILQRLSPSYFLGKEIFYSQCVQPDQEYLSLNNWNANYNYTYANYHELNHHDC
# Summary of the method: as §1
# ELF4 = ELF4 (Homo sapiens, UniProt Q99607 1-663); conditions: protein: recombinant; tags: N-terminal GST; dsDNA, one strand shown
# ELF4, sequence (Q99607 whole entry): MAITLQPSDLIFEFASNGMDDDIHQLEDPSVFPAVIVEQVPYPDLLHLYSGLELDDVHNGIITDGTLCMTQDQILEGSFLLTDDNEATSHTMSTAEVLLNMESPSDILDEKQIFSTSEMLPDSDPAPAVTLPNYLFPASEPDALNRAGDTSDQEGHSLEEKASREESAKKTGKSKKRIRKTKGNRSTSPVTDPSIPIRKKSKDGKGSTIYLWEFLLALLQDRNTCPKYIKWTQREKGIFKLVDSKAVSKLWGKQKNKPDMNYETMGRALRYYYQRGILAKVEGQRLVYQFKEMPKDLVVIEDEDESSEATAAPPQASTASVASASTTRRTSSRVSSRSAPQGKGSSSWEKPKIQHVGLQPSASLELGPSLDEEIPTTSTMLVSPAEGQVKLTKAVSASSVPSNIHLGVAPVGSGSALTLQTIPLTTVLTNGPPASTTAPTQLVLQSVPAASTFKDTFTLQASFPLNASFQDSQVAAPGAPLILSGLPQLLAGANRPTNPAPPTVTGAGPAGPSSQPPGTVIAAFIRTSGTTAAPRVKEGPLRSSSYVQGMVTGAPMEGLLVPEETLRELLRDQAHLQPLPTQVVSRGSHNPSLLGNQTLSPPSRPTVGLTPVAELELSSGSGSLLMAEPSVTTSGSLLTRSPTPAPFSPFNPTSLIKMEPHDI
# Summary of the method: as §1
# ELK4 = target: T9, ELK4 (Homo sapiens, UniProt P28324-2 1-405); conditions: protein: recombinant; tags: N-terminal GST; dsDNA, one strand shown
# T9 sequence: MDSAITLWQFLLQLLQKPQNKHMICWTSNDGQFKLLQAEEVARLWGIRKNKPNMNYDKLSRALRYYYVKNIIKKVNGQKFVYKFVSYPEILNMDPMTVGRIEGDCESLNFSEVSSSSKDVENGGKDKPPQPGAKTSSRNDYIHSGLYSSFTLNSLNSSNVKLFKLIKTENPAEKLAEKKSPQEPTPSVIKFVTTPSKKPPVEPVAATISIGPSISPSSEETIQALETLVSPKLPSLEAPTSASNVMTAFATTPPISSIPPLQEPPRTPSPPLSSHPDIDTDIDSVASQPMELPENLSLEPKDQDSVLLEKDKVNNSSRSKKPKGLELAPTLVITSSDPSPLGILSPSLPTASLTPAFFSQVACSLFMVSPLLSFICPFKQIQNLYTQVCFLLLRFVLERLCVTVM
# Summary of the method: as §1
# ETV2 = target: T10, ETV2 (Homo sapiens, UniProt O00321 1-342); conditions: protein: recombinant; tags: N-terminal GST; dsDNA, one strand shown
# T10 sequence: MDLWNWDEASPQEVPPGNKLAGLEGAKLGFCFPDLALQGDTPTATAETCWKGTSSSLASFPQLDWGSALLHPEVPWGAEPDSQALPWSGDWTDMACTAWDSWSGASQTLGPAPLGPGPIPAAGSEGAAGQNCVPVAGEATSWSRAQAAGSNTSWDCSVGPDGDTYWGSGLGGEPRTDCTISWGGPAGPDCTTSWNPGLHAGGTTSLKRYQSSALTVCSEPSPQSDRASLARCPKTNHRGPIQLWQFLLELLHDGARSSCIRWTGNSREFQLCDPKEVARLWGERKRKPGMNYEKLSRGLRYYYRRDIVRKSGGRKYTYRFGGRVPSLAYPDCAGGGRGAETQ
# Summary of the method: as §1
# ELF3 = target: T11, ELF3 (Homo sapiens, UniProt P78545 1-371); conditions: protein: recombinant; tags: N-terminal GST; dsDNA, one strand shown
# T11 sequence: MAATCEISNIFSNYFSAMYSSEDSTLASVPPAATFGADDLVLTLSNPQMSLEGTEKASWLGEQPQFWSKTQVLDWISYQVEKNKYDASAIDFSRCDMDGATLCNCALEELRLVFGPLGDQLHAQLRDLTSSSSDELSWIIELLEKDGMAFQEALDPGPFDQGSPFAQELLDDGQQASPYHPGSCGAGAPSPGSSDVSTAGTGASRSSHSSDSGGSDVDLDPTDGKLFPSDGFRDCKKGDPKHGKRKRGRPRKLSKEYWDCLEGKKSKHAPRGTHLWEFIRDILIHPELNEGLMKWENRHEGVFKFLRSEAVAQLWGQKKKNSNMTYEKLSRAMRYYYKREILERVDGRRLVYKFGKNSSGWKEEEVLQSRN
# Summary of the method: as §1
# CRX = CRX (Homo sapiens, UniProt O43186 1-299); conditions: protein: recombinant; tags: N-terminal GST; dsDNA, one strand shown
# CRX, sequence (O43186 whole entry): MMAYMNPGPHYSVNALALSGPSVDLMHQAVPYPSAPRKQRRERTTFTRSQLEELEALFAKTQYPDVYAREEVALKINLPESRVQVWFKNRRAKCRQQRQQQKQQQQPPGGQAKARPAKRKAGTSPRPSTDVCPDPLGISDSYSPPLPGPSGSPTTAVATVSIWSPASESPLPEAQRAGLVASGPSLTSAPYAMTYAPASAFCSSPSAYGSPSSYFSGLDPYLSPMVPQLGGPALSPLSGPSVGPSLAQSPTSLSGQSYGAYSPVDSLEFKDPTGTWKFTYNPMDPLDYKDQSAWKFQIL
# Summary of the method: as §1
# ETV1 = ETV1 (Homo sapiens, UniProt P50549 1-477); conditions: protein: recombinant; tags: N-terminal GST; dsDNA, one strand shown
# ETV1, sequence (P50549 whole entry): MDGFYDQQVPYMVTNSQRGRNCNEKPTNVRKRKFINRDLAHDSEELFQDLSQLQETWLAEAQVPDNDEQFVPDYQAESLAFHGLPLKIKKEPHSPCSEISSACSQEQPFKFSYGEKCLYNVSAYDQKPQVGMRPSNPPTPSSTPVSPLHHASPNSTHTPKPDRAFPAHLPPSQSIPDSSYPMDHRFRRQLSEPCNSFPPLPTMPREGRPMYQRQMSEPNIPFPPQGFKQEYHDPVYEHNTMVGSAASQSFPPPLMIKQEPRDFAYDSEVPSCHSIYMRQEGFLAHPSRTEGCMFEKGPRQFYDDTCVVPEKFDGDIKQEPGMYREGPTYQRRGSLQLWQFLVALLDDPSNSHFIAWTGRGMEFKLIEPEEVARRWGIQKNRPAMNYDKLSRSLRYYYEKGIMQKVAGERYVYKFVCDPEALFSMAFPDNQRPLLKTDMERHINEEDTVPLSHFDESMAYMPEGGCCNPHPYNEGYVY
# Summary of the method: as §1
sequence,measurement,setting,value
AGTAAT,binding signal,FLI1,"1.02 fold enrichment (6-mer frequency, TF over GST control)"
same,binding signal,ELK1,"1.1 fold enrichment (6-mer frequency, TF over GST control)"
same,binding signal,GABPA,"1.16 fold enrichment (6-mer frequency, TF over GST control)"
same,binding signal,ERG,"1.09 fold enrichment (6-mer frequency, TF over GST control)"
same,binding signal,ELF1,"1.12 fold enrichment (6-mer frequency, TF over GST control)"
same,binding signal,EHF,"1.19 fold enrichment (6-mer frequency, TF over GST control)"
same,binding signal,SPI1,"1.17 fold enrichment (6-mer frequency, TF over GST control)"
same,binding signal,SPIB,"1.1 fold enrichment (6-mer frequency, TF over GST control)"
same,binding signal,ELK3,"1.12 fold enrichment (6-mer frequency, TF over GST control)"
same,binding signal,FEV,"1.05 fold enrichment (6-mer frequency, TF over GST control)"
same,binding signal,ETV5,"1.12 fold enrichment (6-mer frequency, TF over GST control)"
same,binding signal,HSF1,"1.3 fold enrichment (6-mer frequency, TF over GST control)"
same,binding signal,SPIC,"1.12 fold enrichment (6-mer frequency, TF over GST control)"
same,binding signal,ELF4,"1.1 fold enrichment (6-mer frequency, TF over GST control)"
same,binding signal,ELK4,"1.08 fold enrichment (6-mer frequency, TF over GST control)"
same,binding signal,ETV2,"1.24 fold enrichment (6-mer frequency, TF over GST control)"
same,binding signal,ELF3,"1.08 fold enrichment (6-mer frequency, TF over GST control)"
same,binding signal,CRX,"1.61 fold enrichment (6-mer frequency, TF over GST control)"
same,binding signal,ETV1,"1.06 fold enrichment (6-mer frequency, TF over GST control)"

# Reference: PMC7862700, “An all-to-all approach to the identification of sequence-specific readers for epigenetic DNA modifications on cytosine”
